Most compounds without a hit are left out; they make up all but 1.8% or so of the library.
EBV gp42 block = EBV gp42 inhibition; Fluorescence polarization binding assay, mP read-out; AID 1085; 220,000 compounds, 0.42% hits; inhibition, % (tested at 21.74 µM); in the data active means inhibition above about 50%
eIF4H FP inh = inhibitors of RNA binding by human eIF4H | Q15056 | eIF4H fluorescence polarization binding assay | inhibition, % at 35 µM | 290,000 compounds, 0.94% hits;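 further: calls also rest on retests at 20 µM and on dose response follow-up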
MEX-5 binding = C. elegans MEX-5 TCR-2 RNA binding activity; AID 1832; Q9XUB2; MEX-5/FITC-TCR2 RNA binding, fluorescence polarization; active compounds read low; activity score (negative = inhibition of binding), % at 10 µM; 300,000 compounds, 0.38% hits;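 active means inhibition past about -25% in most replicates, and total fluorescence under double the plate's negative control median, limit read from the data; inconclusive means replicates evenly split on the limit, or fluorescence at least double controls; inactive means too little inhibition in most replicates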
PABP1 MLLE inh = blocks PAM2 peptide binding to the PABP1 MLLE domain; P11940; GST-MLLE / FITC-PAM2 fluorescence polarization; inhibition, % at 20 µM; 360,000 compounds, 0.36% hits; in the data active means inhibition above about 35%, passing the limit was not always enough
Target sequence (P11940 whole entry, looked up, the tested form may be a part): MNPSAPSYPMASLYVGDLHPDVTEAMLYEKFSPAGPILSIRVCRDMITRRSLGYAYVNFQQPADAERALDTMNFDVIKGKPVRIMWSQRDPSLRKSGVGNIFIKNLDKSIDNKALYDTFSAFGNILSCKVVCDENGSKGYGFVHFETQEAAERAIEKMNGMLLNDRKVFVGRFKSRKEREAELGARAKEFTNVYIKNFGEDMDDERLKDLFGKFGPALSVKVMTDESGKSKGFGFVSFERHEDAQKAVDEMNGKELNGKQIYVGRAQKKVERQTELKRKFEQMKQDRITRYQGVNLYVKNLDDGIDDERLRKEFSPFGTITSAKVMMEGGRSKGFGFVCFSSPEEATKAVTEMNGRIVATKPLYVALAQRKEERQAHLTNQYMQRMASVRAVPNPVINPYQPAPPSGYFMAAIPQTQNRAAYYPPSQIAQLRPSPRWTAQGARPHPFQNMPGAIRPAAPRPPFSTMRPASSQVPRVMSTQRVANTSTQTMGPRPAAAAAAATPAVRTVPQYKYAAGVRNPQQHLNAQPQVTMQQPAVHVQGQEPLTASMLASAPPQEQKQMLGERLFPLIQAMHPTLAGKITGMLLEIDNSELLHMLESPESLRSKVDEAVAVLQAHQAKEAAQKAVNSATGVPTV
PABP FP inh = blocks human PABP binding to poly(A) RNA. AID 2014. fluorescence polarization. P11940. 290,000 compounds, 1% hits. calls only at 35 µM;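 further: calls also rest on retests at 20 µM and on dose response follow-up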
Hits are given with their value; – = inactive; ? = inconclusive; · = no result given; + = active, no number. Unless noted, how the calls were made is not given here.

SMILES	EBV gp42 block	eIF4H FP inh	MEX-5 binding	PABP1 MLLE inh	PABP FP inh
Cc1cc(NC(=O)CSC2=NCCS2)no1	–	–	–	44	–
CCC1(C)Cc2c(sc3[nH]c(=O)[nH]c(=O)c23)CS1 (stereo not drawn)	–	66	–	–	+
CCOC(=O)CSC1=C(C#N)C(=O)NC(c2ccc(OC)cc2)S1 (stereo not drawn)	–	–	–	–	–
O=c1cc(O)n(C2CCCCCC2)c(=O)[nH]1	·	–	–	–	+
Oc1ccc(N=Cc2ccc(OCc3ccccc3)cc2)cc1	–	95	–	–	+
CCCn1c(/C=C/c2cc[n+](C)cc2)nc2ccccc21	·	–	–	–	+
COc1cccc(/C=C2\SC(=S)N(CCCC(=O)NC3=NCCS3)C2=O)c1	·	–	-34	–	+
COc1cc(/C=C/c2[nH]c(=O)[nH]c(=O)c2[N+](=O)[O-])cc([N+](=O)[O-])c1O	·	59.3	–	–	+
c1ccc(Cc2nnc3sc(-c4ccncc4)nn23)cc1	–	–	–	42.0	–
O=C(CCc1ccccc1)NC(=S)Nc1ccc(S(=O)(=O)N2CCOCC2)cc1	–	–	–	44	–
CCn1c2ccc(OC)cc2c2nc3ccccc3nc21	–	–	?	·	–
CCOC(=O)/C(=C\c1ccc(C)cc1)NC(=O)c1ccccc1	–	78	–	–	+
COC(=O)C[C@H]1C[C@H]2c3cc(NC(=O)C4CCC4)ccc3O[C@H]2[C@H](CO)O1	·	·	·	–	·
Cc1ccc(-c2[nH]c3cc(C(N)=O)ccc3c(=O)c2O)cc1	–	–	-70	–	–
O=C(Nc1cccc(Cl)c1N1CCCCC1)c1ccc(N2CCOCC2)c([N+](=O)[O-])c1	–	+	–	–	+
O=C(CC[C@H]1O[C@@H](n2cnc3c(NC(=O)c4ccccc4)ncnc32)[C@H](O)[C@@H]1O)NCCc1cc2ccccc2[nH]1	·	·	·	–	·
CCCCC1=CC2=C(c3ccco3)C(=O)C(C)(OC(=O)c3ccc(OC)cc3)C(=O)C2=CN1CCN1CCOCC1 (stereo not drawn)	–	?	-38	–	?
c1coc(-c2ncc[nH]2)c1	–	102.4	–	–	+
O=C(O)c1cc(O)ccc1N=Nc1ccccc1	–	–	–	–	–
N=c1c(S(=O)(=O)c2ccccc2)cc2c(=O)n3ccccc3nc2n1C1CCCCC1	·	·	·	–	·
COCCCNC(=O)/C(C#N)=c1\s/c(=C\c2ccccc2OC(F)F)c(=O)n1CCCOC	–	55	–	–	–
CN=c1scc(-c2ccc([N+](=O)[O-])cc2)n1/N=C/c1ccco1	–	–	–	–	–
CCOC(=O)/C=c1\s/c(=C\c2ccc3cc(OC)ccc3c2)c(=O)n1CC(=O)NCC1CCCO1 (stereo not drawn)	–	?	-47	–	?
COc1cc(/C=N\Nc2ccc([N+](=O)[O-])cc2)ccc1OCC(=O)Nc1ccc(C)c(C)c1	–	?	?	–	+
Cc1ccccc1NS(=O)(=O)c1ccc2c(c1)CCC(=O)N2	·	·	·	–	·
SMILES	EBV gp42 block	eIF4H FP inh	MEX-5 binding	PABP1 MLLE inh	PABP FP inh
Cn1c(=O)oc2cc(S(=O)(=O)N3CCN(c4ccc(F)cc4)CC3)ccc21	–	–	–	–	–
CN1CCC(N(C)S(=O)(=O)c2ccc(NC(=O)COc3ccc(F)cc3)cc2)CC1	·	·	–	–	·
C[C@@H]1Cc2c(O)c(O)cc(O)c2C(=O)O1	–	–	-45	–	–
CCCn1c2c(c(=N)c3c1CCC3)CCC2	–	·	–	–	·
Cc1csc(NC(=O)CSc2sc3c(O)cc(=O)[nH]c3c2C#N)n1	·	64	–	–	+
CC1=CC2(O)OCCN(CCO)C2=CC1=O (stereo not drawn)	–	82	–	–	–
C(=N\N1CCOCC1)/c1nc(-c2ccccc2)n2ccccc12	62	–	–	–	–
Cc1cc(/C([O-])=C(/C(=S)Nc2ccccc2)[n+]2ccccc2)c(C)n1-c1ccccc1	–	61	–	–	+
O=C(COc1ccc(S(=O)(=O)N2CCOCC2)cc1)NCCc1ccc(Cl)cc1	·	·	·	–	·
O=C1CC(SC(=S)C2CCCC2=O)C(=O)N1 (stereo not drawn)	·	·	·	46	·
Cc1ccc2ccccc2c1C(O)c1ncc(-c2ccccc2Cl)[nH]1 (stereo not drawn)	·	·	·	–	·
O=C1NC(=Nc2ccccc2)S/C1=C\C=C\c1ccco1	–	–	–	–	–
Cc1sc(NC(=O)CSC2=NCCS2)nc1-c1ccccc1	–	–	–	–	–
CC(C)Oc1cc(F)ccc1-c1cc(C(=O)NCc2ccccn2)[nH]n1	·	·	·	–	·
c1ccc(N2CCN(Cc3ccc4c(c3)OCO4)CC2)nc1	·	·	–	–	·
CC1=C(C(=O)N(C(C)C)C(C)C)CC(CC(=O)NCCN2CCOCC2)C(=O)N1CCCN1CCCC1=O (stereo not drawn)	·	·	·	–	·
COc1cccc2ccc(CC(O)(c3ccccc3)c3ccccc3)nc12	·	·	·	–	·
Cc1ncc([N+](=O)[O-])n1CCO	–	5.6	–	–	–
CC1CCC(NC(=O)C2CCC(CNS(=O)(=O)c3ccc4c(c3)C(C)(C)C(=O)N4C)CC2)CC1 (stereo not drawn)	·	·	·	–	·
Cc1cccc(NC2CNC(=O)NC2=O)c1 (stereo not drawn)	·	·	·	–	·
c1ccc(CN2CCC3CC2c2c3cccc2N2CCOCC2)cc1 (stereo not drawn)	·	·	·	–	·
O=C(O)c1ccc(Cl)c2c1C1C=CCC1C(c1ccccn1)N2 (stereo not drawn)	–	100	-68	·	+
Cc1cccc2nc(CSCc3ccco3)cn12	–	76	–	44	+
COc1ccc(NC(=O)C2CCCN2S(=O)(=O)c2ccc3c(c2)C(C)(C)C(=O)N3C)cc1 (stereo not drawn)	·	·	·	–	·
CCc1ccc2nc3sc(C(=O)N4CCc5ccccc54)c(N)c3cc2c1	159	–	–	·	–
SMILES	EBV gp42 block	eIF4H FP inh	MEX-5 binding	PABP1 MLLE inh	PABP FP inh
C[C@H]1CCCCO[C@@H](CN(C)C(=O)NC2CCCCC2)[C@@H](C)CN([C@@H](C)CO)C(=O)c2cc(NC(=O)Cc3ccccc3)ccc2O1	·	·	·	–	·
CC1CN(C2CCCCC2)C(=O)NC1=O (stereo not drawn)	·	·	·	–	·
C[C@H](O)[C@@H]1CN2CCc3c([nH]c4ccccc34)[C@@H]2C[C@@H]1N(C)Cc1cc(Cl)cc(Cl)c1	·	·	·	–	·
O=C1c2ccc([N+](=O)[O-])cc2NC(c2ccco2)N1/N=C/c1ccco1 (stereo not drawn)	–	56.0	–	–	–
CCc1nc2ccc(C(=O)NCCCn3ccnc3)cn2c1N(C)CCCc1ccccc1	·	·	·	–	·
O=c1cc(-c2ccc([N+](=O)[O-])cc2)nc2cc(-c3ccc(Cl)cc3)[nH]n12	83	–	·	·	–
CCOc1cc(C(c2c(C)[nH][nH]c2=O)c2c(C)[nH][nH]c2=O)cc(Cl)c1O	·	–	–	–	–
O=[N+]([O-])c1c(NCc2ccco2)ccc2nonc12	–	123	–	–	+
